In PubChem BioAssay (EPA / NIEHS):
Where “and” joins values, the source holds several entries; their conditions need not be identical. Identical values can stand only once. The source holds several records for some structures; these can differ, active in one and inactive in another. Calls of active or inactive are those of the source. Rule for the calls: active = hit-call score of the fitted dose curve at least 0.9, where 1 is the maximum; inactive = score below 0.9.

These molecules were tested on Monocyte Chemoattractant Protein-1 (MCP1), CCL2 (gene 6347) (assay: BSK_SAg_MCP1: BioMAP Diversity Plus: SAg Assay for Monocyte Chemoattractant Protein-1 (MCP1) Biomarker Activity (AID 2283090)). Details: primary human HUVEC with PBMC; actives raise or lower the signal.
Outline: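 Values derive from bidirectional fitting of ELISA-measured MCP1 against DMSO controls. Readings were taken 24 h after dosing human vascular endothelial cells co-cultured with peripheral blood mononuclear cells under superantigen stimulation.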

Structure (SMILES) | outcome | AC50
CNC(=S)S | inactive | 
CCNc1nc(Cl)nc(NCC)n1 | inactive | 
COC(=O)C(C)Oc1ccc(Oc2ccc(Cl)cc2Cl)cc1 (centres undefined) | inactive | 20 µM (active)
CCCN(CCC)c1c([N+](=O)[O-])cc(S(N)(=O)=O)cc1[N+](=O)[O-] |  | 34.8 µM (active) [middle of 4 runs]
CCOC(=O)CC(SP(=S)(OC)OC)C(=O)OCC (centres undefined) | inactive | 
Cc1ccc(-c2c(Cl)nc(C#N)n2S(=O)(=O)N(C)C)cc1 |  | 24.7 µM (active)
Oc1ccccc1-c1ccccc1 | inactive | 
CO/C=C(/C(=O)OC)c1ccccc1Oc1cc(Oc2ccccc2C#N)ncn1 | inactive | 26.6 µM (active) and 25.4 µM (active)
COc1cnc(OC)n2nc(NS(=O)(=O)c3c(OCC(F)F)cccc3C(F)(F)F)nc12 | inactive | 
CCc1nn(C)c(C(=O)NCc2ccc(C(C)(C)C)cc2)c1Cl |  | 20 µM (active)
N#CC(CCc1ccc(Cl)cc1)(Cn1cncn1)c1ccccc1 (centres undefined) | inactive | 
O=C(O)COc1nc(Cl)c(Cl)cc1Cl | inactive | 
C=CCC1=C(C)C(OC(=O)C2C(C=C(C)C)C2(C)C)CC1=O (centres undefined) |  | 34.9 µM (active) [middle of 4 runs]
N#Cc1cc(Br)c(O)c(Br)c1 | inactive | 
O=C(O)c1nc(Cl)ccc1Cl | inactive | 
C#CCOS(=O)OC1CCCCC1Oc1ccc(C(C)(C)C)cc1 (centres undefined) |  | 7.84 µM (active)
COC(=O)c1ccccc1C(=O)OC | inactive | 
COc1nc(NC(C)C)nc(NC(C)C)n1 | inactive | 
CC1=C(C(=O)Nc2ccccc2)SCCO1 | inactive | 
COP(=S)(OC)Oc1nc(Cl)c(Cl)cc1Cl | inactive | 
CN(C)C(=S)SSC(=S)N(C)C |  | 28.7 µM (active)
CNC(=O)ON=CC(C)(C)SC | inactive | 
COC(=O)C=C(C)OP(=O)(OC)OC | inactive | 
O=C(Nc1ccccc1)Nc1ccnc(Cl)c1 | inactive | 
CCCCNC(=O)OCC#CI |  | 29.2 µM (active) and 26.1 µM (active)
CCOc1cc(Oc2ccc(C(F)(F)F)cc2Cl)ccc1[N+](=O)[O-] | inactive | 

Each molecule was assayed on E-selectin (Homo sapiens) (UniProt P16581) (assay: BSK_SAg_Eselectin: BioMAP Diversity Plus: SAg Assay for Eselectin Biomarker Activity (AID 2283091)). Details: primary human HUVEC with PBMC; actives raise or lower the signal.
E-selectin (Homo sapiens), sequence (P16581 whole entry, looked up): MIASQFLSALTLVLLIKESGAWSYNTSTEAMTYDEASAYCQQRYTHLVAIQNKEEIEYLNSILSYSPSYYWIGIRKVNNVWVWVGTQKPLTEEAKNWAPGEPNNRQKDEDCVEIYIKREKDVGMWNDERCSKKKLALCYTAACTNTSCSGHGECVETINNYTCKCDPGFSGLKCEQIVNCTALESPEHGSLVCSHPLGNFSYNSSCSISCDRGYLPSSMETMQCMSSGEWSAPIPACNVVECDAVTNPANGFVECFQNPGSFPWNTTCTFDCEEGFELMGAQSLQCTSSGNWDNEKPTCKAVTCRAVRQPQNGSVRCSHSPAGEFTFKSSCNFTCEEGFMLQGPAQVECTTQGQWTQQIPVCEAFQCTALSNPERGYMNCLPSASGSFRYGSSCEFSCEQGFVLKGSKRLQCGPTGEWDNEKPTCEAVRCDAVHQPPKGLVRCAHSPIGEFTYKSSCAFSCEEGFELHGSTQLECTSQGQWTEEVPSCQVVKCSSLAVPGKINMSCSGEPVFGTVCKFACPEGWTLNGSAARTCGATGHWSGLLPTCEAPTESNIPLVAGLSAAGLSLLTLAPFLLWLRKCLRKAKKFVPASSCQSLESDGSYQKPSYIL
Outline: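 Primary human endothelial cells and peripheral blood mononuclear cells were co-cultured and exposed to chemical for 24 hours. E-selectin levels were then quantified by ELISA, with bidirectional curve fitting normalised to DMSO controls.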

Structure (SMILES) | AC50 | outcome
CNC(=S)S | 27.5 µM (active) | 
CCNc1nc(Cl)nc(NCC)n1 |  | inactive
COC(=O)C(C)Oc1ccc(Oc2ccc(Cl)cc2Cl)cc1 (centres undefined) |  | inactive
CCCN(CCC)c1c([N+](=O)[O-])cc(S(N)(=O)=O)cc1[N+](=O)[O-] | 33.1 µM (active) and 31.4 µM (active) and 30 µM (active) | 
CCOC(=O)CC(SP(=S)(OC)OC)C(=O)OCC (centres undefined) |  | inactive
Cc1ccc(-c2c(Cl)nc(C#N)n2S(=O)(=O)N(C)C)cc1 | 13.5 µM (active) | 
Oc1ccccc1-c1ccccc1 |  | inactive
CO/C=C(/C(=O)OC)c1ccccc1Oc1cc(Oc2ccccc2C#N)ncn1 | 17.4 µM (active) [middle of 4 runs] | 
COc1cnc(OC)n2nc(NS(=O)(=O)c3c(OCC(F)F)cccc3C(F)(F)F)nc12 |  | inactive
CCc1nn(C)c(C(=O)NCc2ccc(C(C)(C)C)cc2)c1Cl | 3.97 µM (active) | 
N#CC(CCc1ccc(Cl)cc1)(Cn1cncn1)c1ccccc1 (centres undefined) |  | inactive
O=C(O)COc1nc(Cl)c(Cl)cc1Cl |  | inactive
C=CCC1=C(C)C(OC(=O)C2C(C=C(C)C)C2(C)C)CC1=O (centres undefined) | 32.6 µM (active) [middle of 4 runs] | 
N#Cc1cc(Br)c(O)c(Br)c1 |  | inactive
O=C(O)c1nc(Cl)ccc1Cl |  | inactive
C#CCOS(=O)OC1CCCCC1Oc1ccc(C(C)(C)C)cc1 (centres undefined) | 4.02 µM (active) | 
COC(=O)c1ccccc1C(=O)OC |  | inactive
COc1nc(NC(C)C)nc(NC(C)C)n1 |  | inactive
CC1=C(C(=O)Nc2ccccc2)SCCO1 |  | inactive
COP(=S)(OC)Oc1nc(Cl)c(Cl)cc1Cl | 32 µM (active) | 
CN(C)C(=S)SSC(=S)N(C)C | 24.8 µM (active) | 
CNC(=O)ON=CC(C)(C)SC |  | inactive
COC(=O)C=C(C)OP(=O)(OC)OC |  | inactive
O=C(Nc1ccccc1)Nc1ccnc(Cl)c1 | 14.2 µM (active) | 
CCCCNC(=O)OCC#CI | 25 µM (active) and 22.7 µM (active) | 
CCOc1cc(Oc2ccc(C(F)(F)F)cc2Cl)ccc1[N+](=O)[O-] | 9.5 µM (active) | 
